According to paper PMC11574364:

Target: T1, YTHDF1 (Homo sapiens, UniProt Q9BYJ9)
T1 sequence: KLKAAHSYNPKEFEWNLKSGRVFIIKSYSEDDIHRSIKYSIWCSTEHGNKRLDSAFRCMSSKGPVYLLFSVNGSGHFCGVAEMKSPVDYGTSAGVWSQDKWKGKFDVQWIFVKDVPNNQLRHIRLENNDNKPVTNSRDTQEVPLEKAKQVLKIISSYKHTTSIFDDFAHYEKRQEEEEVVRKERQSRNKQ
Assay: protein domain microarray probed with biotinylated miRNA; Domain array: 20 mM Tris-HCl pH 7.4, 200 mM KCl, 0.2 mM EDTA, 0.05% NP40, 2 ug/ul heparin, overnight 4 C. ORF array: PBS pH 7.0 with RNase inhibitor, 100 ng RNA; high values mean tight binding
Details: ssRNA

Sequence	binding signal
UGAGGUAGUAGGUUGUGUGGUU	113 ± 10.3 fluorescence intensity
UGAGGUAGUAGGUUGUAUAGUU	22.8 ± 4.72 fluorescence intensity
UGAGGUAGUAGGUUGUAUGGUU	76.9 ± 5.2 fluorescence intensity
CAGUGCAAUGAUGAAAGGGCAU	51.305 ± 0.0212 fluorescence intensity
AGAGGUAGUAGGUUGCAUAGUU	52.7 ± 4.33 fluorescence intensity

Target: T2, RBM27 (Homo sapiens, UniProt Q9P2N5)
T2 sequence: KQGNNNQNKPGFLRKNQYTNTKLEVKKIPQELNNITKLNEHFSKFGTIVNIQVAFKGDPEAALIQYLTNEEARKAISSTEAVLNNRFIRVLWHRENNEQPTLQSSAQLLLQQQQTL
Assay: as above
Details: ssRNA

Sequence	binding signal
UGAGGUAGUAGGUUGUGUGGUU	985 ± 77.1 fluorescence intensity
UGAGGUAGUAGGUUGUAUAGUU	102 ± 16.8 fluorescence intensity
UGAGGUAGUAGGUUGUAUGGUU	657 ± 47.5 fluorescence intensity
UAGCUUAUCAGACUGAUGUUGA	145 ± 5.61 fluorescence intensity
CAGUGCAAUGAUGAAAGGGCAU	288 ± 4.19 fluorescence intensity
AGAGGUAGUAGGUUGCAUAGUU	486 ± 29.4 fluorescence intensity

Target: T3, STAU2(3) (Homo sapiens, UniProt Q9NUL3)
T3 chain: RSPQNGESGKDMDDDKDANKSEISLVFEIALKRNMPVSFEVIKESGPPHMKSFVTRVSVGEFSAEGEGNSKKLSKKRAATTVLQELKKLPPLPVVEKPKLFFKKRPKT
Assay: as above
Details: ssRNA

Sequence	binding signal
UGAGGUAGUAGGUUGUGUGGUU	121 ± 14.8 fluorescence intensity
UGAGGUAGUAGGUUGUAUGGUU	60.2 ± 7.26 fluorescence intensity
CAGUGCAAUGAUGAAAGGGCAU	37.5 ± 2.47 fluorescence intensity
AGAGGUAGUAGGUUGCAUAGUU	34.1 ± 5.01 fluorescence intensity

Target: T4, RKHD3(1-2) (Homo sapiens, UniProt Q6ZN04)
T4 sequence: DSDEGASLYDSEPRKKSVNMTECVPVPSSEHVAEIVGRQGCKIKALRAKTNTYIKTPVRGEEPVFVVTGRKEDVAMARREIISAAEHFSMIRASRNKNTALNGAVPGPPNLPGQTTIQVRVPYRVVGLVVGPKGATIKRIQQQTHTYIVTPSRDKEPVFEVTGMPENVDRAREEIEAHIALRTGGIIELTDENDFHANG
Assay: as above
Details: ssRNA

Sequence	binding signal
UGAGGUAGUAGGUUGUGUGGUU	1502 ± 3.98 fluorescence intensity
UGAGGUAGUAGGUUGUAUAGUU	1250 ± 20.7 fluorescence intensity
UGAGGUAGUAGGUUGUAUGGUU	1740 ± 134 fluorescence intensity
UAGCUUAUCAGACUGAUGUUGA	1110 ± 41.5 fluorescence intensity
CAGUGCAAUGAUGAAAGGGCAU	1440 ± 55 fluorescence intensity
AGAGGUAGUAGGUUGCAUAGUU	2320 ± 70.7 fluorescence intensity

Target: T5, RBM19(2-4) (Homo sapiens, UniProt Q9Y4C8)
T5 sequence: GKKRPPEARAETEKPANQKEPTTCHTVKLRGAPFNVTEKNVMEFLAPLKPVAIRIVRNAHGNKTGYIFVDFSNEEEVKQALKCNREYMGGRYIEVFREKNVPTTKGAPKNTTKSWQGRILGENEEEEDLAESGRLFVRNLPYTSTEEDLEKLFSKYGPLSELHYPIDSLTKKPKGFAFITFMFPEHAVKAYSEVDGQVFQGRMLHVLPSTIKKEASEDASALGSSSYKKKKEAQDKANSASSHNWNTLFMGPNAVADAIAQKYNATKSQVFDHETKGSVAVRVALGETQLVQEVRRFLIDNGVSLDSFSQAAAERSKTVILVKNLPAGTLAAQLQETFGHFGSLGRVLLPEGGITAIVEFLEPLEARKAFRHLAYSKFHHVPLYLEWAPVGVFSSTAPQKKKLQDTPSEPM
Assay: as above
Details: ssRNA

Sequence	binding signal
UGAGGUAGUAGGUUGUGUGGUU	1520 ± 225 fluorescence intensity
UGAGGUAGUAGGUUGUAUAGUU	902 ± 121 fluorescence intensity
UGAGGUAGUAGGUUGUAUGGUU	1810 ± 313 fluorescence intensity
UAGCUUAUCAGACUGAUGUUGA	901 ± 119 fluorescence intensity
CAGUGCAAUGAUGAAAGGGCAU	2090 ± 439 fluorescence intensity
AGAGGUAGUAGGUUGCAUAGUU	2390 ± 546 fluorescence intensity

Target: T6, RBM26(2) (Homo sapiens, UniProt Q5T8P6)
T6 sequence: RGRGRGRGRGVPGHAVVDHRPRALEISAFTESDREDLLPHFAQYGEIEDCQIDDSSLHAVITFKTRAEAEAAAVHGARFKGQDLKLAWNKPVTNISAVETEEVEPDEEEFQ
Assay: as above
Details: ssRNA

Sequence	binding signal
UGAGGUAGUAGGUUGUGUGGUU	248 ± 3.91 fluorescence intensity
UGAGGUAGUAGGUUGUAUAGUU	23.4 ± 0.552 fluorescence intensity
UGAGGUAGUAGGUUGUAUGGUU	298 ± 14 fluorescence intensity
CAGUGCAAUGAUGAAAGGGCAU	25.8 ± 3.42 fluorescence intensity
AGAGGUAGUAGGUUGCAUAGUU	168 ± 6.55 fluorescence intensity

Target: T7, RBM14 (Homo sapiens, UniProt Q96PK6)
T7 sequence: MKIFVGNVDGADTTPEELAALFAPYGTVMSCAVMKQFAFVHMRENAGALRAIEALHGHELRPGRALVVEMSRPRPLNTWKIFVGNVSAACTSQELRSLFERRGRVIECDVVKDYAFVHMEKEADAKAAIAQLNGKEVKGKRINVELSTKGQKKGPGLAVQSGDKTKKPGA
Assay: as above
Details: ssRNA

Sequence	binding signal
UGAGGUAGUAGGUUGUGUGGUU	66.3 ± 8.01 fluorescence intensity
UGAGGUAGUAGGUUGUAUGGUU	39.7 ± 3.13 fluorescence intensity
CAGUGCAAUGAUGAAAGGGCAU	23.1 ± 3.36 fluorescence intensity
AGAGGUAGUAGGUUGCAUAGUU	26.3 ± 7.16 fluorescence intensity

Target: RALYL (Homo sapiens, UniProt Q86SE5)
Assay: as above
Details: ssRNA

Sequence of RALYL (Q86SE5 1-115): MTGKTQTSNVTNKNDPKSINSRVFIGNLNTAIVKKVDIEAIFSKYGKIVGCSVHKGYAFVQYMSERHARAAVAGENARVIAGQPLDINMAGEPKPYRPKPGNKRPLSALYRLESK

Sequence	binding signal
UGAGGUAGUAGGUUGUGUGGUU	1030 ± 103 fluorescence intensity
UGAGGUAGUAGGUUGUAUAGUU	319 ± 85.1 fluorescence intensity
UGAGGUAGUAGGUUGUAUGGUU	1090 ± 62.2 fluorescence intensity
UAGCUUAUCAGACUGAUGUUGA	190 ± 59.9 fluorescence intensity
CAGUGCAAUGAUGAAAGGGCAU	381 ± 18.7 fluorescence intensity
AGAGGUAGUAGGUUGCAUAGUU	932 ± 89.3 fluorescence intensity
